From PubChem BioAssay (Tox21)
Inconclusive results are not listed. Active and inactive are the calls of the source. Unless noted, calls come from the whole dose curve; as a rule, active = well fitted curve in the direction sought with a large enough effect in the repeat runs; inconclusive = weak or mixed curves; inactive = no such curve, though single readings can be large; an effect the other way counts as inactive or inconclusive.

Key:
[1] = A CellTox Green Cytotoxicity Assay to monitor cytotoxicity in HepG2 cells - 40 hour (AID 1224879); note: nearly all actives have a fitted effect of over 40% in size
Summary of the method: (§1)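 Fluorescent DNA-binding dye, 600 HepG2 cells/well, 5 h preincubation then compound in DMSO; same plates read at 0–40 h, 37 C.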

[2] = A CellTox Green Cytotoxicity Assay to monitor cytotoxicity in HEK293 cells - 32 hour (AID 1224881); note: nearly all actives have a fitted effect of over 40% in size
Summary of the method: (§2)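 Homogeneous no-lysis format: HEK293 cell suspension mixed with CellTox Green reagent, seeded, incubated 5 h at 37 C/5% CO2, then dosed by pintool with compound in DMSO.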

[3] = A CellTox Green Cytotoxicity Assay to monitor cytotoxicity in HepG2 cells - 0 hour (AID 1224882); note: nearly all actives have a fitted effect of over 35% in size
Summary of the method: as §1

[4] = A CellTox Green Cytotoxicity Assay to monitor cytotoxicity in HepG2 cells - 32 hour (AID 1224883); note: nearly all actives have a fitted effect of over 50% in size
Summary of the method: as §1

[5] = A CellTox Green Cytotoxicity Assay to monitor cytotoxicity in HEK293 cells - 8 hour (AID 1224884); note: nearly all actives have a fitted effect of over 35% in size
Summary of the method: as §2

[6] = qHTS RealTime-Glo MT Cell Viability Assay in HepG2 cells - 16 hour (AID 1224885); note: nearly all actives have a fitted effect of over 50% in size
Summary of the method: (§3)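 Viability was tracked continuously by NanoLuc luminescence from prosubstrate reduced by living HepG2 cells, at successive time points over 40 h of compound exposure. Cells with reagent were preincubated 5 h at 37 °C before compound addition.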

[7] = qHTS RealTime-Glo MT Cell Viability Assay in HEK293 cells - 24 hour (AID 1224886); note: top concentration of the series differs between compounds; nearly all actives have a fitted effect of over 50% in size
Summary of the method: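 Viability tracked continuously by luminescence as live cells reduce a prosubstrate for NanoLuc; HEK293 cells preincubated 5 h, compound-treated at 37 C, and read at 0, 8, 16, 24, 32 and 40 h.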

[8] = qHTS RealTime-Glo MT Cell Viability Assay in HEK293 cells - 8 hour (AID 1224887); note: top concentration of the series differs between compounds; nearly all actives have a fitted effect of over 50% in size
Summary of the method: (§4)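 Measured as luminescence from the same continuously cultured HEK293 wells at successive time points (0, 8, 16, 24, 32, 40 h) after compound addition. Reagent present from seeding; dosing at 5 h; incubation 37 C.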

[9] = A CellTox Green Cytotoxicity Assay to monitor cytotoxicity in HEK293 cells - 16 hour (AID 1224888); note: nearly all actives have a fitted effect of over 35% in size
Summary of the method: as §2

[10] = qHTS RealTime-Glo MT Cell Viability Assay in HepG2 cells - 0 hour (AID 1224889); note: nearly all actives have a fitted effect of over 50% in size; note: potency is the fitted concentration of half-maximal effect
Summary of the method: as §3

[11] = A CellTox Green Cytotoxicity Assay to monitor cytotoxicity in HepG2 cells - 8 hour (AID 1224890); note: nearly all actives have a fitted effect of over 45% in size
Summary of the method: as §1

[12] = qHTS assay to identify small molecule antagonists of the estrogen receptor alpha (ER-alpha) signaling pathway using the BG1 cell line in the presence of 0.1 nM 17-beta-estradiol - cell viability counter screen (AID 1259241); note: nearly all actives have a fitted effect of over 40% in size
Summary of the method: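 Viability in VM7Luc4E2 cells after 22 hr compound exposure under 0.1 nM 17beta-estradiol stimulation, by CellTiter-Fluor.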

[13] = qHTS assay to identify small molecule antagonists of the androgen receptor (AR) signaling pathway using the MDA cell line in the presence of 0.5 nM R1881 - cell viability counter screen (AID 1259242); note: nearly all actives have a fitted effect of over 45% in size
Summary of the method: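 Human breast carcinoma MDA-kb2 cells, cultured without CO2, receive compounds alongside 0.5 nM (final) R1881 agonist. After 16 hr at 37C, viability is taken as live-cell protease signal.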

[14] = qHTS assay to identify small molecule phospholipidosis (PLD) inducers (AID 1259344; active = well fitted curve in the direction sought with a large enough effect; an effect the other way counts as inactive or inconclusive)
Summary of the method: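 Read-out is LipidTOX Red fluorescence (ex 595/em 615) imaged in HepG2 cells after 24 h compound exposure at 37 C, with Hoechst nuclear counterstain (ex 352/em 461) allowing per-cell normalisation.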

[15] = qHTS assay to identify small molecule HDAC inhibitors (AID 1259364);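 note: wild-type HCT-116 cells with endogenous class I/II HDAC activity; top concentration of the series differs between compounds; nearly all actives have a fitted effect of over 45% in size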
Summary of the method: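 After a 2 hr compound incubation (37C, 5% CO2), HCT-116 cells seeded at 1,500/well the day before received HDAC-Glo reagent; signal read as luminescence after 30 min at room temperature.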

[16] = qHTS assay to identify small molecule HDAC inhibitors - cell viability counter screen (AID 1259365)
Summary of the method: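 Cytotoxicity was gauged in wild-type HCT-116 cells after a brief 2hr treatment with DMSO-dissolved compounds at 37C and 5% CO2, using CellTiter-Glo luminescence developed for 30min at room temperature.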

[17] = qHTS RealTime-Glo MT Cell Viability Assay in HEK293 cells - 0 hour (AID 1224880); note: top concentration of the series differs between compounds; nearly all actives have a fitted effect of over 45% in size
Summary of the method: as §4

[18] = biological target: Estrogen receptor (Homo sapiens) (UniProt P03372); experiment: qHTS assay to identify small molecule antagonists of the estrogen receptor alpha (ER-alpha) signaling pathway using the BG1 cell line in the presence of 0.1 nM 17-beta-estradiol (AID 1259244); note: nearly all actives have a fitted effect of over 50% in size
Summary of the method: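 Seeding of stripped-serum-adapted VM7Luc4E2 cells, 24 h attachment, compound transfer, then 0.1 nM final 17beta-estradiol; after 22 h incubation, ONE-Glo reagent and luminescence reading.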

[19] = biological target: Androgen receptor (Homo sapiens) (UniProt P10275); experiment: qHTS assay to identify small molecule antagonists of the androgen receptor (AR) signaling pathway using the MDA cell line in the presence of 0.5 nM R1881 (AID 1259243); note: nearly all actives have a fitted effect of over 50% in size; note: potency is the fitted concentration of half-maximal effect
Summary of the method: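 Cells: MDA-kb2 (MMTV-luc). Stimulus: 0.5 nM R1881. Time: 16 hr, 37C, no CO2. Detection: ONE-Glo luminescence after 30 min at RT.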
% is set by controls: 0 for no effect and ±100 for the full control effect.

Chain of Estrogen receptor (Homo sapiens) (P03372 whole entry, looked up): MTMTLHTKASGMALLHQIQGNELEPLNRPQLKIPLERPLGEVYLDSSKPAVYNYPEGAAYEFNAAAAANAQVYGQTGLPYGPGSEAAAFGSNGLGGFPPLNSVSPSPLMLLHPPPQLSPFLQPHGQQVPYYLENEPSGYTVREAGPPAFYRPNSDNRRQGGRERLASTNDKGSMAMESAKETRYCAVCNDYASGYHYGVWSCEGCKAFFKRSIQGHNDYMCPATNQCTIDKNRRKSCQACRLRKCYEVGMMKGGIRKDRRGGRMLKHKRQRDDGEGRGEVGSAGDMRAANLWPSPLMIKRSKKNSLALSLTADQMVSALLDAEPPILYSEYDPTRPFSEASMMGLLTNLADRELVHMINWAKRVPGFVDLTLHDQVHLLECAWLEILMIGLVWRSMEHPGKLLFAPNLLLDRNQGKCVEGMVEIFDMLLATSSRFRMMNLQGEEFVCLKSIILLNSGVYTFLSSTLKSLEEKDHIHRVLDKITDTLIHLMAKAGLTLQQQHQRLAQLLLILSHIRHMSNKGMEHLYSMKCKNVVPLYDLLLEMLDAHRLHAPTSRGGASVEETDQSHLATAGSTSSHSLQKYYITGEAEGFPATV
Chain of Androgen receptor (Homo sapiens) (P10275 whole entry, looked up): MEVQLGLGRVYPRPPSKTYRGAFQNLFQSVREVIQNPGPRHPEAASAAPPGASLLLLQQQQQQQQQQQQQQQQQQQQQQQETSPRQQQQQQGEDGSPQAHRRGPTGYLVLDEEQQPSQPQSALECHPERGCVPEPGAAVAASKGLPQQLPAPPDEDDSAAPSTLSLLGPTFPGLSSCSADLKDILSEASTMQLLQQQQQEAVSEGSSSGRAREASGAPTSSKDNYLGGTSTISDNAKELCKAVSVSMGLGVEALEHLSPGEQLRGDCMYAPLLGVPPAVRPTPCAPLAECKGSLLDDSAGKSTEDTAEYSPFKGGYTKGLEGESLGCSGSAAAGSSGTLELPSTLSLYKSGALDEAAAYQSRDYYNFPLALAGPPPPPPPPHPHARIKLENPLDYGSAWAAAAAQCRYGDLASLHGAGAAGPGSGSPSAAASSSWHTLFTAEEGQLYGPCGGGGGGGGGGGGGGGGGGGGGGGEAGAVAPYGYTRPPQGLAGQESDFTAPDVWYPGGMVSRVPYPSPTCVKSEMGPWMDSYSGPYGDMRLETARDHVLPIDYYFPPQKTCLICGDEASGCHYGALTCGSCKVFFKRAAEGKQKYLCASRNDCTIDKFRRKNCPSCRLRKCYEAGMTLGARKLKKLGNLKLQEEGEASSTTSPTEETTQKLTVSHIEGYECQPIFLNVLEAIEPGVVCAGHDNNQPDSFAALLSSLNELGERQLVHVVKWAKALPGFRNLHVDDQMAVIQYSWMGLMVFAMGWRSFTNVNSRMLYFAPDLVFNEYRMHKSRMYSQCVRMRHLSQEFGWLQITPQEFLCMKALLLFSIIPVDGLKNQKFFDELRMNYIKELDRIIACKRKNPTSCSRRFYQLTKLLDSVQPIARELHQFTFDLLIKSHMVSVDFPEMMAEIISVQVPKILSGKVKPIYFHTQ

O=C1CC2(CCCC2)CC(=O)N1CCNCC1COc2ccccc2O1 (stereo not drawn)
inactive: Potency [1] | Potency [2] | Potency [3] | Potency [4] | Potency [5] | outcome [6] | outcome [7] | outcome [8] | Potency [9] | Potency [10] | Potency [11] | outcome [12] | outcome [13] | Potency [14] | Potency [15] | outcome [16]

O=C(CCBr)N1CCN(C(=O)CCBr)CC1
inactive: Potency [1] | Potency [17] | Potency [2] | Potency [3] | Potency [4] | Potency [5] | outcome [6] | outcome [7] | outcome [8] | Potency [9] | Potency [10] | Potency [11] | outcome [13] | outcome [18] | Potency [14] | Potency [15] | outcome [16]

CCCCCCCCCCCCCCCC(=O)OC
inactive: cytotoxicity increase [1] -22.4% [at 15.8 µM] | activity change, negative = cytotoxicity [17] -3.44% [at 15.8 µM] | cytotoxicity increase [2] -5.35% [at 15.8 µM] | cytotoxicity [3] -12.7% [at 15.8 µM] | cytotoxicity increase [4] -21.5% [at 15.8 µM] | cytotoxicity increase [5] -3.06% [at 15.8 µM] | activity change, negative = cytotoxic [6] -7.62% [at 15.8 µM] | activity change, negative = cytotoxicity [7] -2.1% [at 15.8 µM] | activity change, negative = cytotoxicity [8] 0.781% [at 15.8 µM] | activity change [9] 0.239% [at 15.8 µM, active compounds read high] | activity change, negative = cytotoxicity [12] 6.9% [at 19 µM] | viability change, negative = cytotoxic [13] 3.68% [at 19 µM] | activity change, negative = inhibition [15] 2.36% [at 19 µM] | activity change, negative = cytotoxicity [16] -1.77% [at 19 µM]

C[C@]12C=CC(=O)C=C1[C@@H](F)C[C@@H]1[C@@H]2[C@@H](O)C[C@@]2(C)[C@H]1CC[C@]2(O)C(=O)CO
active: Potency [10] 10.7 µM
inactive: Potency [1] | Potency [2] | Potency [3] | Potency [4] | Potency [5] | outcome [6] | outcome [7] | outcome [8] | Potency [9] | outcome [12] | outcome [13] | Potency [14] | Potency [15] | outcome [16]

CCC(C)(C)C
inactive: Potency [1] | Potency [17] | Potency [2] | Potency [3] | Potency [4] | outcome [6] | outcome [7] | outcome [8] | Potency [10] | Potency [11] | outcome [13] | outcome [18] | Potency [15] | outcome [16]

C=CCON/C(CCC)=C1\C(=O)CC(C)(C)C(C(=O)OC)=C1O
inactive: Potency [17] | Potency [2] | Potency [3] | Potency [5] | outcome [6] | outcome [7] | outcome [8] | Potency [9] | Potency [10] | outcome [12] | outcome [13] | Potency [15] | outcome [16]

COc1cc(C(=O)NC2CCCNC2)cc(OC)c1OC (stereo not drawn)
inactive: Potency [1] | Potency [17] | Potency [2] | Potency [3] | Potency [4] | outcome [7] | outcome [8] | Potency [9] | outcome [12] | outcome [13] | Potency [14] | Potency [15] | outcome [16]

CC(C)C(C)C
inactive: Potency [1] | Potency [17] | Potency [2] | Potency [3] | Potency [4] | outcome [6] | outcome [7] | outcome [8] | Potency [9] | Potency [10] | Potency [11] | outcome [12] | outcome [13] | outcome [16]

CC(O)CCCCn1c(=O)c2c(ncn2C)n(C)c1=O (stereo not drawn)
inactive: Potency [1] | Potency [17] | Potency [2] | Potency [3] | Potency [4] | Potency [5] | outcome [6] | outcome [7] | outcome [8] | Potency [9] | Potency [10] | Potency [11] | outcome [13] | outcome [18] | Potency [14] | Potency [15] | outcome [16]

CCOc1ccccc1OCCN[C@H](C)Cc1ccc(OC)c(S(N)(=O)=O)c1
inactive: Potency [1] | Potency [17] | Potency [2] | Potency [3] | Potency [4] | outcome [6] | outcome [7] | outcome [8] | Potency [9] | Potency [10] | Potency [11] | outcome [12] | outcome [13] | Potency [14] | Potency [15] | outcome [16]

Cc1ccc(O)c([N+](=O)[O-])c1
inactive: Potency [1] | Potency [17] | Potency [2] | Potency [3] | Potency [4] | Potency [5] | outcome [6] | outcome [7] | outcome [8] | Potency [10] | Potency [11] | outcome [13] | Potency [15] | outcome [16]

CC/C=C\CCOC(=O)c1ccccc1
inactive: Potency [17] | Potency [3] | outcome [6] | outcome [7] | Potency [10] | Potency [11] | outcome [12] | outcome [13] | Potency [19] | outcome [18] | outcome [16]

O=c1[nH]c(=O)c2cn[nH]c2[nH]1
inactive: Potency [1] | Potency [17] | Potency [2] | Potency [3] | Potency [4] | outcome [6] | outcome [7] | outcome [8] | Potency [9] | Potency [10] | Potency [11] | outcome [12] | outcome [13] | Potency [15] | outcome [16]

O=P(O)(O)C(O)(Cc1cccnc1)P(=O)(O)O
inactive: Potency [1] | Potency [17] | Potency [2] | Potency [3] | Potency [4] | Potency [5] | outcome [6] | outcome [7] | outcome [8] | Potency [9] | Potency [11] | outcome [12] | outcome [13] | outcome [18] | Potency [14] | Potency [15] | outcome [16]

CCO[Si](CC(C)C)(OCC)OCC
inactive: Potency [17] | Potency [2] | Potency [3] | Potency [5] | outcome [6] | outcome [7] | outcome [8] | Potency [11] | outcome [12] | outcome [13] | Potency [15] | outcome [16]

Cc1cccc(N)n1
inactive: Potency [1] | Potency [17] | Potency [2] | Potency [3] | Potency [4] | Potency [5] | outcome [6] | outcome [7] | outcome [8] | Potency [9] | outcome [12] | outcome [13] | outcome [18] | Potency [15] | outcome [16]

Clc1ccc2c(c1)Nc1ccccc1S2
active: Potency [19] 10.6 µM
inactive: Potency [1] | Potency [17] | Potency [2] | Potency [3] | Potency [4] | outcome [6] | outcome [7] | Potency [9] | Potency [11] | outcome [12] | outcome [13] | outcome [18] | Potency [15] | outcome [16]
